Reference: PubChem BioAssay AID504332 (National Center for Advancing Translational Sciences (NCATS), 2011)
The campaign covered roughly 350,000 compounds. About 31,000 (8.9%) were called active. About 15% were inconclusive and are not listed. The call rests on the fitted dose curve; in most records, active means well fitted inhibition curve with a large enough effect; inconclusive means small, poorly fitted or top-dose-only effect; inactive means no such curve, though single readings can be large or run the other way. The list comes from a sample in which actives are over-represented; it also holds similar structures and randomly drawn compounds.

biological target: Histone-lysine N-methyltransferase EHMT2 (Homo sapiens) (UniProt Q96KQ7); assay: qHTS Assay for Inhibitors of Histone Lysine Methyltransferase G9a; settings: G9a H3K9 monomethylation, AlphaScreen, 2 h; series mostly up to 59 µM; further: nearly all actives have a fitted effect of over 75% in size
In short: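 Chemiluminescent proximity detection of H3K9 monomethylation, read after 10 min bead incubation in the dark. Reaction: 20 nM G9a, 500 nM biotin-H3K9 peptide, 20 uM SAM cofactor, 2 h, room temperature, following 15 min enzyme-compound preincubation.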
On the % scale 0 is the no-effect control and ±100 the full control effect; potency means the concentration at half of the fitted maximal effect.

Histone-lysine N-methyltransferase EHMT2 (Homo sapiens), sequence (Q96KQ7 913-1193 limits assumed): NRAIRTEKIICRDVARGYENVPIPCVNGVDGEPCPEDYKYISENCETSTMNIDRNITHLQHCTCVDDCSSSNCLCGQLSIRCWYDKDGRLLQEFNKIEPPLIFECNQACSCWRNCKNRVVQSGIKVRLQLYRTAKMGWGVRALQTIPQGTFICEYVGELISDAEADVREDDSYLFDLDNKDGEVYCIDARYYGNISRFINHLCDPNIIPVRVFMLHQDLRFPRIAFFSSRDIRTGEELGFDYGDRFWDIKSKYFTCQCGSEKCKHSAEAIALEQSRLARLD

Potency, inactive:
C/C(=N\NC(=O)Cc1ccc(Cl)cc1)c1ccccn1
CCOc1ccc(CNC(=O)CCc2c(C)nn(-c3ccc(N4CCCCC4)nn3)c2C)cc1
CCOc1ccc(OCC)c(Nc2nc3ccccc3n3nnnc23)c1
O=C1CCCC2=C1C(c1cccs1)CC(=O)N2c1ccc(F)cc1 (stereo not drawn)
Cc1ccn2c(=O)c(NC(=O)c3cccc4ccccc34)c(C)nc2c1
O=S(=O)(NCC1CCCO1)c1ccc2ccccc2c1 (stereo not drawn)
COc1ccccc1N1CCN(c2ncnc3onc(-c4ccc(F)cc4)c23)CC1
Cc1ccc2nc(-c3cccnc3)c(NC3CCCC3)n2c1
CCc1ccc(CNC(=O)c2ccc(CS(=O)c3ccc(Br)cc3)o2)cc1 (stereo not drawn)
COCCN1C(=O)C(=O)/C(=C(/O)c2ccc(S(=O)(=O)N3CCOCC3)cc2)C1c1ccc(O)c(OC)c1 (stereo not drawn)
COc1ccccc1/C=C/c1nc(C#N)c(NC(C)c2ccccc2)o1 (stereo not drawn)
Cc1ccc2c(c1)C1CN(C)CCC1N2S(=O)(=O)c1cccc(F)c1 (stereo not drawn)
CCc1nc(C)cn1S(=O)(=O)c1cc([N+](=O)[O-])ccc1Cl
CCCCc1ccc(NS(=O)(=O)c2cccc(C(=O)N3CCCN(C)CC3)c2)cc1
Cc1ccccc1CNC(=O)Cn1c(C)c2cnn(-c3ccccc3)c(=O)c2c1C
CCC(=O)N1CCc2cc(S(=O)(=O)NC(C(=O)Nc3ccc(C(C)=O)cc3)C(C)C)ccc21 (stereo not drawn)
Cc1ccc(C)c(NC(=O)C2CCCN(S(=O)(=O)c3cn(C)cn3)C2)c1 (stereo not drawn)
CCOc1ccccc1C(=O)Nc1ccc2c(c1)N(C)C(=O)c1ccccc1S2
COc1cccc(CNC(=O)c2n[nH]c3ccccc23)c1
COc1ccc(S(=O)(=O)N(C)CC(=O)NCCCN2CCOCC2)cc1Cl
Cc1ccc2nc(COc3cccc(NC(=O)Nc4ccc(C)c(Cl)c4)c3)cc(=O)n2c1
c1ccc(Nc2n[nH]nc2-c2ccccc2)cc1
Cc1cc(NC(=O)C2CCC(CNS(=O)(=O)c3ccc(Br)s3)CC2)ccc1Br (stereo not drawn)
Cc1ccc(NC(=O)CSc2nc3c(c(=O)[nH]2)CN(Cc2ccc4c(c2)OCO4)CC3)cc1C
COC(=O)c1sc2ncccc2c1OCc1ccc(Cl)cc1Cl
Cc1ccc(C)c(S(=O)(=O)N2CCN(CC(=O)Nc3ccc([N+](=O)[O-])cc3)CC2)c1
CCc1nnc(NC(=O)Cc2cccs2)s1
O=C(NCc1cn2ccsc2n1)Nc1ccc(Cl)cc1
C=CCn1c(SCc2ccc(C(=O)NCCO)cc2)nc2ccccc2c1=O
CCCOc1ccc(-c2c(C(=O)N/N=C/c3ccco3)nnn2-c2nonc2N)cc1
Cc1ccc(-n2ncc(C(=O)N(C)Cc3ccccc3)c2-n2cccc2)cc1
Cc1ccc(NC(=O)CN(C)C(=O)COC(=O)C(C)(C)Oc2ccc(Cl)cc2)cc1
CCOC(=O)c1ccc(N2C(=O)CC(N3CC(C)OC(C)C3)C2=O)cc1 (stereo not drawn)
O=C(O)c1cccc2c1C(=O)N(C1CCCC1)C2
CCOc1ccc(C(=O)c2cn(Cc3ccccc3OC)c3ccc(F)cc3c2=O)cc1
CCOc1ccccc1NC(=S)N1CCN(c2cccc(C)c2C)CC1
Cc1ccc(N2CC(NC(=O)Cc3cccs3)CC2=O)cc1 (stereo not drawn)
COc1ccc(CC(=O)NC2CCSc3ccccc32)cc1OC (stereo not drawn)
O=C(O)Cc1sc(-c2ccccc2)nc1-c1cccs1
C=CCN1C(=O)C(Cc2ccc(OCC)cc2)SC1=Nc1ccc(C(=O)O)cc1 (stereo not drawn)
COc1ccccc1CNC(=O)CS(=O)(=O)c1cccc2nsnc12
CC1CCCCC12NC(=O)N(CC(=O)OCC(=O)NCc1ccc(F)cc1)C2=O (stereo not drawn)
O=C(CSc1nnc(-c2ccco2)o1)NCC(=O)c1ccccc1
Cc1noc(C)c1C(=O)OCC(=O)/C=C1\N(C)c2ccccc2C1(C)C
O=C(c1cccnc1NCc1ccccc1)N1CCOCC1
COc1cccc(NC(=O)CN(C)C(=O)CSCc2nc3scc(-c4cccs4)c3c(=O)[nH]2)c1
Cc1ccc(C(=O)N2CC(=O)Nc3ccccc32)o1
COC(=O)C1=C(C(=O)OC)[C@@H]2N(C)c3ccccc3[C@@]23C[C@@H](C(=O)OC)N(C(C)=O)C3=N1
O=C(CN(C(=O)CNC(=O)c1cccs1)c1cccc(F)c1)NC1CCCCC1
O=C(N/N=C/c1c(Cl)[nH]c2ccccc12)c1sc2ccccc2c1Cl
O=C1CCC(C(=O)N2CCN(c3ccccc3Cl)CC2)CN1CC1CCCCC1 (stereo not drawn)
CC(=O)N1CCN(CC(c2ccccc2)c2ccccc2)CC1
Cc1nc(SCC(=O)Nc2ccc(C(=O)O)cc2)n[nH]1
COc1cc(C(=O)N(Cc2ccc(C(C)C)cc2)C2CCS(=O)(=O)C2)cc(OC)c1OC (stereo not drawn)
COc1ccccc1C1C(C(=O)N2CCCCC2)=C(C)Nc2nc3ccccc3n21 (stereo not drawn)
CCCOc1ccc(N/C=C/C(=O)C(C)(C)C)cc1
COc1ccc(CNC(=O)C(C)n2nc(C)c3c(C)n(-c4ccccc4)nc3c2=O)c(OC)c1 (stereo not drawn)
Cc1ccc(CNC(=O)CCC(=O)N2Cc3ccccc3Oc3ncccc32)cc1
O=C(CCNS(=O)(=O)c1cccs1)N1CCN(c2ccc(F)cc2)CC1
O=C(Nc1ccc(C2CC2(Cl)Cl)cc1)c1cccc([N+](=O)[O-])c1 (stereo not drawn)
O=C(Nc1ccccc1Cl)N1CCC(CN2CCCC2)CC1

Potency, active:
C/C(=C\C(=O)c1ccccc1)Nc1cccc(O)c1 50.1 µM
COc1cccc(CN2CCNC(=O)C2CC(=O)N(C)CCc2ccccn2)c1 (stereo not drawn) 44.7 µM
CCN1C(=NCCc2cccnc2)N[C@@H](c2ccccc2)C(C(=O)OC)=C1C 44.7 µM
COc1ccccc1NC(=S)N1CCN(C(c2ccccc2)c2ccccc2)CC1 28.2 µM
S=c1nc2ccccc2c2nc(-c3cccnc3)[nH]n12 10 µM
Oc1ccc(N2CCN(C(=S)NCc3ccccc3)CC2)cc1 10 µM
CCCCNC(=O)CSc1nc2ccc(NC(=O)CSc3nnc(N)s3)cc2s1 2 µM
O=C(CSc1nnc(-c2cccnc2)n1Cc1ccco1)c1ccc(Cl)c(Cl)c1 50.1 µM
CC(=O)N(c1ccc2oc(=O)sc2c1)S(=O)(=O)c1ccc(C)cc1 25.1 µM
Cc1ccc(S(=O)(=O)c2nc(-c3cccs3)oc2NCc2cccnc2)cc1 25.1 µM
CCN1CCN(c2cc3nc(C)n(Cc4ccccc4)c(=O)c3cc2NC(=O)c2ccccc2F)CC1 35.5 µM
O=c1[nH]oc(O)c1-c1ncc(C(F)(F)F)cc1Cl 44.7 µM
S=c1[nH]c2ccccc2c2ccccc12 8.91 µM
COCCn1c(SC(C)C(=O)NC2CC2)nnc1-c1cccc(C)c1 (stereo not drawn) 28.2 µM
CSc1ccccc1N1CCN(CCCCCC(=O)NC2CCCc3ccccc32)CC1 (stereo not drawn) 21.2 µM
O=C(NN=C1CCC(=NNC(=O)c2cccnc2)CC1)c1cccnc1 17.8 µM
Oc1cc(O)c2c(c1)OC(c1ccc(O)c(O)c1)C(O)C2 (stereo not drawn) 2.51 µM
COc1cc(C2/C(=C(\O)c3ccc4c(c3)CC(C)O4)C(=O)C(=O)N2c2nnc(C)s2)cc(OC)c1OC (stereo not drawn) 44.7 µM

activity, negative = inhibition, inactive:
O=C(c1ccc(Cl)s1)N(Cc1nnc(-c2ccccc2Cl)o1)C1CC1 9.15% [at 12.7 µM]
COc1ccc(C(=O)NCc2ccc(Cl)cc2)cc1S(=O)(=O)N1CCCC1 -2.17% [at 12.7 µM]
CC1(C)NC(=O)N(CC(=O)N2CCN(S(=O)(=O)c3ccccc3F)CC2)C1=O 22.5% [at 12.7 µM]
Cc1n[nH]c(=O)c2c(NC(=O)COC(=O)c3ncc(Cl)c(Cl)c3Cl)oc(C)c12 5.9% [at 0.501 µM]
CC(C)c1ccc(NC(=O)Cn2ncc3ccccc32)cc1 16.2% [at 102 µM]
Cc1ccsc1/C=C1\SC(N2CCOCC2)=NC1=O 12.5% [at 12.7 µM]
CCOc1ccc(S(=O)(=O)NCCC(=O)NCC2CCCO2)cc1 (stereo not drawn) 28.8% [at 12.7 µM]
COCCn1c(C)cc(C(=O)CSc2nnc(C3CC3)n2C2CC2)c1C -12.5% [at 12.7 µM]
CC(C)NC(=O)CSc1ccccc1C(=O)NCc1ccc2c(c1)OCO2 9.25% [at 102 µM]
O=C(COC(=O)c1cc(S(=O)(=O)N2CCOCC2)ccc1Cl)NCCc1ccccc1 -2.95% [at 12.7 µM]
O=S(=O)(Nc1ccc(-c2ccc(N3CCOCC3)nn2)cc1)c1cc(Cl)ccc1Cl -28.8% [at 2.33 µM]
C=C(C)C1CC=C(C)/C(=N/NC(=O)CCCNc2cccc(C)c2)C1 (stereo not drawn) -9.82% [at 102 µM]
O=C(CN1CCN(S(=O)(=O)c2ccc(F)cc2)CC1)NC1CC1 6.21% [at 102 µM]
CCOc1ccc(N2C(=O)CN(c3cccc4ccccc34)C2=S)cc1 -2.7% [at 102 µM]
